Screens from PubChem.
Shown are actives, neighbours in structure and some others; about 3% of the full set was active somewhere.
ALOX12 inh: Primary qHTS assay for inhibitors of human arachidonate 12S-lipoxygenase (ALOX12): Round 2. purified 12hLO, xylenol orange hydroperoxide absorbance. Potency, µM (highest dose often 108 µM), for the others: top-dose activity change, negative = inhibition, most hits filed as inhibitors. Polyunsaturated fatty acid lipoxygenase ALOX12 (Homo sapiens), P18054. 1.1% of 580,000 active; active means well fitted inhibition curve with a large enough effect; inconclusive means small, poorly fitted or top-dose-only effect, or another doubt; inactive means no such curve, though single readings can be large or run the other way; further: potency means the concentration at half of the fitted maximal effect; on the % scale 0 is the no-effect control and ±100 the full control effect
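Hydroperoxide product was detected by ferrous iron/xylenol orange as the 573 to 405 nm absorbance ratio. Arachidonic acid at 40 uM (final) was turned over for 30 min at room temperature by 150 nM human 12hLO, pH 7.0 Hepes buffer, after 15 min compound preincubation.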
ClpP mod: qHTS Assay for Activators of ClpP. purified B. subtilis ClpP, FRET peptide cleavage, 20 min. 1.9% of 340,000 active. Potency, µM (doses to about 57.5 µM), for inactives: top-dose activity change, negative = active. AID 651965, 2013. ATP-dependent Clp protease proteolytic subunit (Bacillus subtilis (strain 168)), P80244; active means well fitted falling curve with a large enough effect; inconclusive means small, poorly fitted or top-dose-only effect; inactive means no such curve, though single readings can be large or run the other way; further: potency means the concentration at half of the fitted maximal effect; the source files actives as falling curves though it sought activators and does not explain the sign; nearly all actives have a fitted effect of over 65% in size
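FRET quenching reversal measured ClpP activation: 10 microg/mL B. subtilis ClpP at pH 8 with the FRET-FV decapeptide, read at 430 nm after 320 nm excitation. The 20-min minus 0-min signal was scaled between DMSO/no-enzyme wells and ADEP (5.8 microM final).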
LDHA block: qHTS assay for inhibitors of human lactate dehydrogenase; AID 1347041, 2019; 0.15% of 480,000 active; L-lactate dehydrogenase A chain (Homo sapiens), P00338; activity change, % (values are at about 110 or 230 µM); purified LDHA, NADH/diaphorase-resazurin fluorescence; hits give low values; in the data active means activity change below about -30%; inconclusive means mostly about -25% to -30%;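 further: plate controls were DMSO wells for no effect and wells without enzyme for full effect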
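Human LDH5 at 2 nM final in Tris HCl pH 7.4 with 0.06 mM NADH and 0.2 mM pyruvate, reacted 5 minutes at room temperature. Remaining NADH coupled via diaphorase/resazurin; resorufin fluorescence read at 0 and 20 minutes, normalized to enzyme-free and DMSO wells.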
BCR signal inh: qHTS Assay to Find Inhibitors of Chronic Active B-Cell Receptor Signaling | ABC-DLBCL IkBa-CBG/CBR reporter, luminescence ratio, 4 h | AID 493014, 2011 | 0.05% of 340,000 active | Potency, µM (highest dose often 46.1 µM), for inactives: at the top dose activity change, negative = inhibition, actives largely listed as inhibitors; active means well fitted inhibition curve with a large enough effect in the signal ratio, with a control signal flat, not every such curve was filed as active; inconclusive means small, poorly fitted or top-dose-only effect, or effect the other way, or a change in a side signal; the % refers to the signal ratio;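 further: potency means the concentration at half of the fitted maximal effect; plate controls were basal doxycycline-induced cells for no effect and cells given 10 µM MG132 for full effect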
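Concentration-response series (up to 46 uM) were applied to TMD8 dual-reporter cells for 4 h at 37C with doxycycline. Green/red ratio, after filter-overlap correction, defined %Activity; red signal alone was normalised to basal cells and zero luminescence.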
hERG WT inh: qHTS for Inhibitors of KCHN2 3.1: Wildtype qHTS; U2OS, BacMam KCNH2, thallium flux FluxOr; hits give low values; activity change, % at 1.84 µM; 0.37% of 340,000 active; AID 720551, 2013;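 active means maximum activity change below -70%; inconclusive means maximum activity change between -70% and -50%; inactive means maximum activity change above -50%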; further: on the % scale 0 is the no-effect control and ±100 the full control effect
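U2OS cells transduced with wild-type KCNH2 virus are loaded with FluxOr dye for 45 min, and thallium flux is measured in kinetic reads before and after stimulation buffer. Rate constants are normalized to DMSO controls.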
KCNH2 3.1 inh: qHTS for Inhibitors of KCHN2 3.1: Mutant qHTS. Potassium voltage-gated channel subfamily H member 2, brain isoform KCNH2 3.1 (human). U2OS KCNH2 3.1, thallium flux FluxOr; hits give low values. activity change, % (tested at about 1.8 µM). 0.95% of 340,000 active;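 active means maximum activity change below -70%; inconclusive means maximum activity change from -70% to -50%; inactive means maximum activity change above -50%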;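 further: thallium influx rate constant from kinetic fluorescence after stimulation buffer; on the % scale 0 is the no-effect control and ±100 the full control effect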
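Measured as rate of thallium-driven FluxOr signal in transduced U2OS cells carrying the 3.1 channel, read kinetically for 2 min upon stimulation; values are rate constants scaled to DMSO control wells.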
Active calls of the source: *.

How did COCCn1c(COc2ccc(C(C)(C)c3ccccc3)cc2)n[nH]c1=S do in these assays?
ALOX12 inh: 16µM*; LDHA block: 2

Results for Cc1cc(C)c(S(=O)(=O)N2CCCCC2CCNC(=O)C(=O)NCc2ccco2)c(C)c1 (stereo not given) ?
ALOX12 inh: -22%; ClpP mod: 14µM*; LDHA block: -4; BCR signal inh: 5%; hERG WT inh: -6; KCNH2 3.1 inh: -4

Results for O=C(O)c1cccc(Nc2nc3ccccc3nc2NS(=O)(=O)c2ccc(Br)cc2)c1 ?
ALOX12 inh: 13µM*; LDHA block: 4

How did CCOc1ccc(C(CC(=O)Nc2cc(OC)cc(OC)c2)N2Cc3ccccc3C2=O)cc1OC (stereo not given) do in these assays?
ALOX12 inh: inconclusive; LDHA block: 3

Results for Cc1cc(NC(=O)CSc2ccc3nnc(-c4cccc(F)c4)n3n2)no1 ?
ALOX12 inh: 45µM*; ClpP mod: inconclusive; LDHA block: -6; BCR signal inh: 2%; hERG WT inh: -7; KCNH2 3.1 inh: 2

Results for CCOc1ccc(-c2cc(C(=O)N3CCCC3)c3ccccc3n2)cc1 ?
ClpP mod: 14µM*; LDHA block: -4; BCR signal inh: -4%; hERG WT inh: 0; KCNH2 3.1 inh: -13

How did CCOC(=O)c1[nH]c2ccc(OC)cc2c1NC(=O)CCN1CCSCC1 do in these assays?
ALOX12 inh: 10%; ClpP mod: 13µM*; LDHA block: 0; BCR signal inh: -3%; hERG WT inh: -4; KCNH2 3.1 inh: 2

How did O=[N+]([O-])c1ccc(C=NNC(=S)NN=Cc2ccc([N+](=O)[O-])cc2)cc1 do in these assays?
ALOX12 inh: inconclusive; LDHA block: -20; hERG WT inh: -10; KCNH2 3.1 inh: -8

How did CSc1nc(-c2ccccc2)cc(C)c1C#N do in these assays?
ALOX12 inh: 35%; LDHA block: -6; BCR signal inh: 1%; hERG WT inh: 23; KCNH2 3.1 inh: 3

What do the screens show for `Nc1ccccc1C1CC1`?
ALOX12 inh: 7.1µM*; LDHA block: 15

How did O=C(NC(=S)Nc1ccccc1)C1CCCCC1 do in these assays?
ALOX12 inh: 0%; ClpP mod: 0%; LDHA block: 0; BCR signal inh: inconclusive; hERG WT inh: 11; KCNH2 3.1 inh: 3

How did CNC(=S)NNC(=O)c1ccc(F)cc1 do in these assays?
ALOX12 inh: 0%; LDHA block: 2

How did CC1CCCCC1NC(=S)NCc1ccncc1 (stereo not given) do in these assays?
ALOX12 inh: -18%; LDHA block: 0

What do the screens show for `COc1ccc(-c2nn(C)c(=O)c3ccccc23)cc1NC(=O)c1ccc(C)cc1`?
ALOX12 inh: 19%; LDHA block: 7

How did Oc1c(Br)cc(C2N=C(c3ccccc3)NO2)cc1Br (stereo not given) do in these assays?
ALOX12 inh: 28µM*; ClpP mod: -2%; LDHA block: 9; BCR signal inh: inconclusive; hERG WT inh: -5; KCNH2 3.1 inh: 5

Results for COc1cccc(CN2CCC(C(=O)N3CCN(c4ccccc4F)CC3)CC2)c1 ?
ALOX12 inh: -19%; ClpP mod: -2%; LDHA block: -8; BCR signal inh: -2%; hERG WT inh: 12; KCNH2 3.1 inh: 9

What do the screens show for `COc1cccc(C(=O)Oc2ccc(OC(=O)c3cccc(OC)c3)cc2)c1`?
ALOX12 inh: inconclusive; LDHA block: -3

How did CCOC(=O)c1[nH]c2ccc(OC)cc2c1NC(=O)CN1CCc2ccccc2C1 do in these assays?
ALOX12 inh: 0%; ClpP mod: 16µM*; LDHA block: 0; BCR signal inh: 1%; hERG WT inh: 11; KCNH2 3.1 inh: 0

What do the screens show for `Cc1ccc(S(=O)(=O)N(CC(=O)NC2CC3CCC2C3)c2ccccc2)cc1` (stereo not given)?
ALOX12 inh: inconclusive; ClpP mod: -3%; LDHA block: -43*; hERG WT inh: 4; KCNH2 3.1 inh: -11

Results for CCc1ccc(NC(=O)c2ccccc2SCC(=O)NCc2ccco2)cc1 ?
ALOX12 inh: 5.6µM*; LDHA block: 5

How did OC(COc1ccccc1)CN1CCC(Cc2ccccc2)CC1 (stereo not given) do in these assays?
ALOX12 inh: 7.9µM*; ClpP mod: 1%; LDHA block: -1; BCR signal inh: -1%; hERG WT inh: 0; KCNH2 3.1 inh: -115*

Results for C/C(=N\NC(N)=S)c1ccc(Br)cc1 ?
ALOX12 inh: inconclusive; LDHA block: 1

Results for O=S(=O)(NC[C@H]1O[C@@H](CO)[C@@H](O)[C@H]1N1CCN(c2ccccn2)CC1)c1ccc(Cl)cc1 ?
ALOX12 inh: 18µM*

Results for Cc1ccsc1CN(C)C(=O)Cc1n[nH]c(=O)c2ccccc12 ?
ALOX12 inh: inconclusive; LDHA block: 10

What do the screens show for `CC(C)(Oc1nn(Cc2cccc(Cl)c2)c2ccccc12)C(=O)N1CCN(CCO)CC1`?
ALOX12 inh: 0%

How did Cc1cc(Nc2cccc([N+](=O)[O-])c2)nc2ccccc12 do in these assays?
ALOX12 inh: -10%; LDHA block: 4

Results for CSc1ccccc1C(=O)Nc1cccc2ccccc12 ?
ALOX12 inh: 9%; LDHA block: 3

Results for CNC(=O)Nc1ccccc1F ?
ALOX12 inh: 5%; ClpP mod: 2%; LDHA block: 2; BCR signal inh: 7%; hERG WT inh: -241*; KCNH2 3.1 inh: 7

What do the screens show for `CC(=O)NC1(C)CCN(Cc2cccc(Oc3ccccc3)c2)CC1`?
ALOX12 inh: 16µM*
